Screening results as filed in PubChem BioAssay.
An excerpt weighted towards active compounds, which were near 4.6% of everything screened.
AHR activator = activates the human aryl hydrocarbon receptor; AHR-responsive luciferase reporter cells, luminescence; activation, % at 5 µM; 320,000 tested, 2.5% active; in the data active means activation above about 47%;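 further: 0% = vehicle wells and 100% = reference agonist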
Target sequence (P35869 whole entry, looked up): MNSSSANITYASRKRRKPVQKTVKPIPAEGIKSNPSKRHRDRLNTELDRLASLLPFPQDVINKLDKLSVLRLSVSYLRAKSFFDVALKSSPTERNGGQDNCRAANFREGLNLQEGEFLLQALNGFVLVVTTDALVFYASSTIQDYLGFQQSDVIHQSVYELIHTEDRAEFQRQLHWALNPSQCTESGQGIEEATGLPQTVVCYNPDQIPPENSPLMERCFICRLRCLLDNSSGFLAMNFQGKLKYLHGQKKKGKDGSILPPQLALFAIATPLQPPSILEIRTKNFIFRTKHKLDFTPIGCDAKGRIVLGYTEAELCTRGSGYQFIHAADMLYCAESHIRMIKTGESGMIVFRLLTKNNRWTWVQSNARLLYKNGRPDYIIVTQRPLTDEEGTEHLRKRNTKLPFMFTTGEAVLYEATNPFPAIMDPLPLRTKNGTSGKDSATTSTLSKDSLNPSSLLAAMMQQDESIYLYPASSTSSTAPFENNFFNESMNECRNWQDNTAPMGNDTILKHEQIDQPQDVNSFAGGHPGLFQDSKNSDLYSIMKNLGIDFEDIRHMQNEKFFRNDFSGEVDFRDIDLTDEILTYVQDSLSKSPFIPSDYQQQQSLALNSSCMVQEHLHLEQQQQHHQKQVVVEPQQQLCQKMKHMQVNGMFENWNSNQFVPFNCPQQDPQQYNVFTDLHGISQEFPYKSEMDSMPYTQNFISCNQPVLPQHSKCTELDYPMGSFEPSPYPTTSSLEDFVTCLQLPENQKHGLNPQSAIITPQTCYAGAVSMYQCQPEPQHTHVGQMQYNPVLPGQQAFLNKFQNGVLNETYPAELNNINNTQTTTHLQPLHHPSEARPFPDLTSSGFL
HSF1 inh = HSF1 inhibition; activity change, negative = inhibition, % at 7.5 µM (by protocol); 300,000 tested, 0.77% active; NIH3T3-HGL HSE-luciferase, MG132-induced, luminescence 8 h; stronger effect = lower value;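 active means more than half of replicate wells show activity change below -50%, luminescence cut by over half; inconclusive means some wells, but at most half, below -50%; inactive means no replicate well below -50%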;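 further: luciferase reports HSF-1 transcriptional activity via heat shock element; 0% = median of DMSO wells and -100% = zero luminescence signal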
HSF-1 act = increases HSF-1 driven luciferase reporter signal. activation, % at 9 µM. 300,000 tested, 1.7% active. AID 504408. NIH3T3-HGL HSF-1 luciferase reporter, MG132, 8 h; 100% = twice DMSO control signal;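 active means mean replicate activation of at least 50% with a set share of replicates each reaching 50%; inconclusive means only one of those two conditions met; inactive means mean below 50% and too few replicates reaching it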;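 further: 0% = median of the neutral control wells and 100% = twice that signal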
GAA850 FXN act = increases GAA850 frataxin promoter reporter activity; HEK293 lucGAA850 FXN promoter luciferase reporter, 24 h; percent of 10 µM SAHA response; activation, % at 6 µM; 360,000 tested, 0.56% active;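 active means activation above the average of all compounds screened plus 3 SD, cutoff fixed separately per campaign, cut at about 7.5% in these data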;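 further: 0% = DMSO wells and 100% = 10 µM SAHA wells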
The depositor's hits bear a star; u = inconclusive; x = not tested or not shown.

SMILES	AHR activator	HSF1 inh	HSF-1 act	GAA850 FXN act
O=C(NCc1ccncc1)Nc1ccc(Cl)cc1Cl	48.5*	-3.3	-3.6	0.2
O=C(C(Cl)Cl)N1c2ccccc2OCC1c1ccccc1 (centres undefined)	3.6	8.1	23.4	-3.1
CC(OC(=O)c1ccccn1)C(=O)Nc1ccc(C(F)(F)F)cc1 (centres undefined)	3.1	x	x	1.9
O=[N+]([O-])c1c(-c2cn[nH]c2)n[nH]c1-c1cn[nH]c1	0.7	-3.2	-4.9	-1.0
CC1CCCN(c2ncnc3c2cnn3-c2ccccc2)C1 (centres undefined)	25.8	-60.8*	-67.6	-9.3
NS(=O)(=O)c1ccc(N/N=C/c2ccc(O)cc2O)c([N+](=O)[O-])c1	-4.3	7.4	12.2	1.4
COc1ccc(C(=O)Nc2cc(OCc3ccccc3)c(Cl)cc2Cl)cc1	28.5	5.6	14.7	-1.0
O=C(Cc1ccccc1[N+](=O)[O-])NNC(=O)c1ccncc1	2.8	x	x	2.2
Cc1ccc(Sc2ccc(NC(=O)CCl)cc2)c(C)c1	2.2	41.0	75.7*	x
Cn1cccc1Cc1nnc(SCC(=O)NCC2CCCO2)n1CCc1ccccc1 (centres undefined)	0.2	2.0	10.3	1.6
COC(=O)Nc1ccc(S(=O)(=O)N2CCC(C(=O)N3CCCC(C)C3)CC2)cc1 (centres undefined)	-2.8	38.7	69.3*	-1.2
COc1ccc(/C=C/C(=O)N2CCCc3ccccc32)cc1	29.4	12.8	17.8	3.8
Cc1ccc(S(=O)(=O)N(C)c2ccc(OCC(=O)Nc3nc4c(ccc5ccccc54)s3)cc2)cc1	47.1*	-3.6	7.8	0.4
Cc1cc(OCC(=O)Nc2sc3c(c2C#N)CC(C)(C)NC3(C)C)c(C(C)C)cc1Cl	-0.3	-54.7*	-65.4	-0.3
CCOC(=O)c1cc2occc2n1CCCN1C(=O)c2ccccc2C1=O	-0.2	7.0	32.7	0.4
COCC(C)NC(=O)c1cccc(Cl)c1 (centres undefined)	2.5	-6.0	-0.1	-0.3
CC(C)NS(=O)(=O)c1ccc(OCC(=O)NCC2CCCO2)c(Cl)c1 (centres undefined)	-0.1	0.4	22.0	0.0
COc1cc(NC(=O)c2ccc(Br)cc2)c(OC)cc1NC(=O)c1ccccc1	63.3*	1.9	12.5	0.9
O=C(/C=C/Nc1ccccc1F)c1ccc(Br)cc1	32.2	10.1	38.7	6.7
Cn1ncc2c(N3CCC(Cc4ccccc4)CC3)ncnc21	73.3*	10.8	6.7	3.0
CCCC1=[N+](CC)CCn2c(C)ccc21	-1.4	x	x	-2.9
C/[N+]([O-])=C\C1C(=O)CC(C)(C)CC1=O	-1.7	-54.5*	-62.7	2.7
CCOc1ccc(CN(C)CC(O)COC(c2ccc(OC)cc2)c2ccc(OC)cc2)cc1 (centres undefined)	1.3	26.2	56.7*	-0.5
COc1cc(C(C(=O)NCc2ccccc2)N(Cc2ccco2)C(=O)c2cnccn2)cc(OC)c1OC (centres undefined)	-0.8	-43.9	-60.6	0.0
CCOc1ccc(-n2cc(C(=O)N3CCC(C)CC3)c3cc(OC)c(OC)cc3c2=O)cc1	5.0	23.4	66.1*	-1.4
SMILES	AHR activator	HSF1 inh	HSF-1 act	GAA850 FXN act
COc1ccc(CN(C(=O)c2cc3ccccc3oc2=O)C2CCS(=O)(=O)C2)cc1 (centres undefined)	-3.2	5.1	4.3	-0.2
O=C(Nc1ccc(N2CCCCC2)cc1)c1ccccn1	-8.7	-66.9*	-71.3	-13.5
Cc1ccc(OCC(=O)N2CCc3ccccc32)cc1	11.6	36.7	66.8*	5.7
CCCc1cnc(N2CCN(S(C)(=O)=O)CC2)nc1	0.9	1.2	3.3	3.3
O=C(Nc1ccccc1)N1C2CCC1CC(O)(c1cccnc1)C2 (centres undefined)	-0.5	-9.2	8.2	-1.9
Cc1ccc2cccc(NC(=O)C(F)(F)F)c2n1	6.6	142.5	214.8*	-1.0
COc1ccccc1/C=N\NC(=O)c1ccc(COc2ccc(C)c(C)c2)o1	48.9*	15.6	33.1	2.6
O=C(Cn1ncc(Cl)c(Cl)c1=O)N1CCN(Cc2ccccc2)CC1	x	55.1	54.9*	-2.3
COc1ccc(-c2nnc(OCc3nc4ccccc4n3C)c3ccccc23)cc1	16.0	8.1	-13.1	6.2
COc1cc(/C=C/C(=O)N2C(=O)c3cccc(N)c3C2=O)cc(OC)c1OC	4.8	96.2	130.2*	5.1
Cc1sc2nc(CSCC(=O)Nc3ccccc3C#N)[nH]c(=O)c2c1C	70.1*	13.0	38.9	-1.5
COc1cccc(NC(=O)c2ccc3nsnc3c2)c1	19.9	20.7	0.9	1.5
O=C(N/N=C/c1cccc(C(F)(F)F)c1)c1ccc(O)cc1	8.1	-74.5*	-78.5	2.6
COc1cc(C)ccc1OCc1cc(C(=O)N(Cc2nccn2C)C(C)C)no1	19.8	12.7	57.9*	3.4
O=C(CCc1ccccc1)NC(=S)Nc1ccc2c(c1)C(=O)OC2	2.0	-4.8	12.7	-5.1
Cc1cc(C)cc(Cn2ncc(Cl)c(Cl)c2=O)c1	1.1	87.5	116.9*	x
COc1cccc(OC)c1C(=O)Nc1ccc(N2CCN(S(C)(=O)=O)CC2)cc1	-1.9	-8.2	3.5	-1.6
C[C@@H]1CN([C@H](C)CO)S(=O)(=O)c2ccc(Br)cc2O[C@@H]1CN(C)Cc1ccc(C(=O)O)cc1	x	x	x	0.6
C/C(=N\NC(=O)c1c[nH]c2ccccc12)c1ccc2c(c1)OCO2	93.3*	0.7	16.2	3.7
Oc1ccc(C2C(c3ccccc3)=NN=C(c3ccccc3F)N2O)c(O)c1 (centres undefined)	8.2	4.2	16.3	1.4
CCCc1cc(C(=O)Nc2cccnc2Cl)no1	1.9	7.7	30.4	4.4
O=C(Cn1ncc2c3ccccc3n(Cc3ccccc3)c2c1=O)N1CCN(c2ccccn2)CC1	1.1	1.5	-11.4	18.8*
Cc1ccc(N2C(=O)c3ccccc3C2C(=O)c2ccc(O)cc2O)cc1 (centres undefined)	59.1*	1.4	8.2	0.8
N#C/C(=C/c1ccccc1[N+](=O)[O-])c1nc(C2CC2)cs1	71.3*	43.9	101.5*	3.9
Cc1cc(OCC(=O)Nc2cccc(S(=O)(=O)NC3=NCCCCC3)c2)ccc1Cl	5.1	-2.0	10.3	2.2
SMILES	AHR activator	HSF1 inh	HSF-1 act	GAA850 FXN act
Cc1cccc(C(=O)Nc2cccc(C(=O)N/N=C/c3ccncc3)c2)c1	16.7	6.8	5.0	2.1
[O-]/[N+](=C/c1ccc(F)cc1)c1ccc(Cl)cc1	63.6*	26.8	30.5	2.8
O=C(Cn1nc2ccccc2n1)N/N=C/c1cc([N+](=O)[O-])ccc1O	2.0	-53.3*	-62.5	-0.2
COc1cccc(Nc2nc(-c3sc(NC(=O)c4ccco4)nc3C)cs2)c1	46.0	-1.5	0.9	-2.3
CC1C/C(=C/c2ccccn2)C(=O)/C(=C/c2ccccn2)C1 (centres undefined)	0.4	45.0	89.0*	-15.8
COc1cc(-c2nc3ccc(C)cn3c2NCc2ccccc2)ccc1-c1cccc(Cl)c1	73.0*	x	x	0.0
COC(=O)c1cc(OC)c(OC)cc1-n1cnc2cc(OC)c(OC)cc2c1=O	2.1	-0.9	-2.3	-1.2
Cc1ccc(S(=O)(=O)/N=C2/C=C(Sc3ncn[nH]3)C(=O)c3ccccc32)cc1	57.0*	x	x	-20.9
CCNc1nc(NCC)nc(OCCOC(C)=O)n1	0.3	3.9	35.2	-0.3
O=C(CSc1ccc(-c2cccnc2)nn1)c1ccc([N+](=O)[O-])cc1	58.0*	6.8	17.6	-0.3
